Laboratory results taken from PubChem BioAssay AID504904 (The Scripps Research Institute Molecular Screening Center, 2011).
This is one part of the list. Unmarked numbers belong to inactive results. Activity calls are given as the source filed them. Rule as the data show it: active = activation above about 18%; inactive = the rest.

Target: Mu-type opioid receptor (Homo sapiens) + Delta-type opioid receptor (Homo sapiens) (UniProt P35372+P41143)
Assay: OPRM1-OPRD1 heterodimer formation agonism – cell-based, luminescence, confirmation (AID 504904);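 also: 0% = vehicle-treated cells and 100% = reference agonist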
Settings: cells, MOR-DOR heterodimerization, luminescence complementation; at 9.3 µM; stronger effect = higher value

Mu-type opioid receptor (Homo sapiens) + Delta-type opioid receptor (Homo sapiens), sequence (P35372 whole entry, looked up): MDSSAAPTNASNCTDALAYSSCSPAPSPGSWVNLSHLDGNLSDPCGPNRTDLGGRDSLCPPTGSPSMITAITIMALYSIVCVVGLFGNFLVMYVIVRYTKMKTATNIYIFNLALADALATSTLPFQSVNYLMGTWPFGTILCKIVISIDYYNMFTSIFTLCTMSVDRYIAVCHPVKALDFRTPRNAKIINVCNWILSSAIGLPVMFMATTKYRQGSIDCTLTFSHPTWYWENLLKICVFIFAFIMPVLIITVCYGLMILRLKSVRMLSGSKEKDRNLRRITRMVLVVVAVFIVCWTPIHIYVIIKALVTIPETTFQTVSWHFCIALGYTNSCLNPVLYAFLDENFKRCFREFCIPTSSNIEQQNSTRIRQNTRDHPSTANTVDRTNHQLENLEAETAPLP
Mu-type opioid receptor (Homo sapiens) + Delta-type opioid receptor (Homo sapiens), sequence (P41143 whole entry, looked up): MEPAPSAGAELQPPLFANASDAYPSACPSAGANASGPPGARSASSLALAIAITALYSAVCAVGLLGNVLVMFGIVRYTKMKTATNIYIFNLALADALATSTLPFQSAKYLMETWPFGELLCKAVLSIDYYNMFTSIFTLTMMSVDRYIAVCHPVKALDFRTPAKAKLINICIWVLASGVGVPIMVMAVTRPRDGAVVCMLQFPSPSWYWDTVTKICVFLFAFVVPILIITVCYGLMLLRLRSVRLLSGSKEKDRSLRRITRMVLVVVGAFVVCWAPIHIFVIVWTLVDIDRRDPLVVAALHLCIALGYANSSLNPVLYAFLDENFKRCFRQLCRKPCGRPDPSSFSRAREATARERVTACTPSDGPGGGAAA

| Structure (SMILES) | activation |
| --- | --- |
| COc1cccc(/C=N/Nc2cc(C)nc(-c3ccccc3O)n2)c1O | -1.59% |
| O=C1N/C(=C/c2cccs2)C(=O)N1Cc1ccc(F)cc1 | 35% (active) |
| CC1CCCN(CCOCCOc2ccccc2-c2ccccc2)C1 (stereo unspecified) | 1.28% |
| COc1cc(/C=N/NC(=O)Nc2ccccc2)ccc1OCCOc1ccccc1C | 17.1% |
| COc1ccc(C2Nc3ccccc3C(=O)N2c2ccc(F)cc2)cc1Cn1nnc2ccccc21 (stereo unspecified) | 0.83% |
| COc1ccc(-n2nnnc2-c2nc3ccccc3s2)cc1 | 3.47% |
| CCOC(=O)C1(CC2CCCCO2)CCN(Cc2nc(-c3cccs3)oc2C)CC1 (stereo unspecified) | 49.1% (active) |
| Cc1cc(C)cc(C(=O)N(CCc2ccccc2)C2=CC3CCC(C2)N3C)c1 (stereo unspecified) | 137% (active) |
| COC(=O)c1ccc(C23CC4(C2)[C@H](CN(Cc2cccnc2)[C@@H]4c2ccccc2)C3c2ccc(Cl)nc2)cc1 (stereo partly specified) | 17.2% |
| CN(C)C(CNC(=O)Cc1ccc([N+](=O)[O-])cc1)c1ccccc1 (stereo unspecified) | 164% (active) |
| CN(C)CCCN(C(=O)c1ccc(S(=O)(=O)N2CCCc3ccccc32)cc1)c1nc2ccc(F)cc2s1 | 8.38% |
| CCCC(=O)NC(C)C(c1cccs1)N1CCN(c2ccccc2)CC1 (stereo unspecified) | 36.7% (active) |
| CCc1ccc(C(CNc2nc(C(F)(F)F)nc3ccccc23)N(C)C)cc1 (stereo unspecified) | 42.4% (active) |
| COCCCNc1nc2c(-c3cccc(C)c3)nnn2c2ccc(Cl)cc12 | 15.3% |
| Cc1ccc(O)c(NC(=S)NC(=O)COc2ccc(Br)cc2)c1 | 2.92% |
| N#C/C(=C(/O)COC(=O)COc1ccc(Cl)cc1)c1nc2ccccc2[nH]1 | 13.4% |
| Cc1ccc(OCC(=O)Nc2ccc(NC(=O)c3cccs3)cc2)c(C)c1 | 421% (active) |
| N#CC(C(=O)c1ccc(S(=O)(=O)N2CCCCCC2)cc1)c1nc2ccccc2[nH]1 (stereo unspecified) | 6.41% |
| CN(C)C(CNC(=O)c1cc2ccccc2o1)c1ccccc1 (stereo unspecified) | 1.4% |
| Clc1ccc(COn2c(-c3ccc(Cl)cc3Cl)nc3ncccc32)cc1 | 2.83% |
| CC(OC(=O)/C=C/c1ccccc1)C(=O)Nc1ccc(C(N)=O)cc1 (stereo unspecified) | -2.09% |
